An excerpt weighted towards active compounds, which were near 3.5% of everything screened.
GDH-TPI inh: GDH-TPI coupling enzyme inhibitors, primary screen, artefact control for M. tuberculosis FBA inhibitor project, biochemical, absorbance, full deck; GDH-TPI coupled enzyme counterscreen, NADH absorbance; inhibition, % at 4.8 µM; 1.2% of 360,000 active; in the data active means inhibition above about 30%;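 further: 0% = DMSO wells and 100% = wells lacking the enzyme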
Mtb UGM inh: M. tuberculosis UGM enzyme inhibitors, primary screen, biochemical, fluorescence polarization, single point | UDP-galactopyranose mutase (Mycobacterium tuberculosis (strain ATCC 25618 / H37Rv)), … | purified UGM, fluorescence polarization probe displacement | inhibition, % at 10 µM | 0.06% of 320,000 active; in the data active means inhibition above about 10%, passing the limit was not always enough
Rv3671c protease: Rv3671c serine protease inhibitors, primary screen, biochemical, fluorescence polarization, M. tuberculosis H37Rv | 0.048% of 320,000 active | inhibition, % at 5.96 µM | AID 2606, 2010; in the data active means inhibition above about 38%;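 further: extracellular domain of Rv3671c used as enzyme; 0% = enzyme with DMSO and 100% = no enzyme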
FadD28 binding: inhibitors of FadD28 bisubstrate probe binding, primary screen, biochemical, fluorescence polarization, single point. inhibition, % at 12.5 µM. 0.22% of 360,000 active. AID 588549, 2011; in the data active means inhibition above about 8.5%, passing the limit was not always enough
Mtb FBA inh: Mtb FBA enzyme inhibitors, primary screen, biochemical, fluorescence, strain H37Rv; Fructose-bisphosphate aldolase (Mycobacterium tuberculosis (strain ATCC 25618 / H37Rv)), …; inhibition, % at 1 µM; 2.3% of 360,000 active; purified M. tuberculosis FBA, fluorescence read-out; in the data active means inhibition above about 27%;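 further: 0% = vehicle and 100% = reference inhibitor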
Target sequence (P9WQA3 whole entry, looked up): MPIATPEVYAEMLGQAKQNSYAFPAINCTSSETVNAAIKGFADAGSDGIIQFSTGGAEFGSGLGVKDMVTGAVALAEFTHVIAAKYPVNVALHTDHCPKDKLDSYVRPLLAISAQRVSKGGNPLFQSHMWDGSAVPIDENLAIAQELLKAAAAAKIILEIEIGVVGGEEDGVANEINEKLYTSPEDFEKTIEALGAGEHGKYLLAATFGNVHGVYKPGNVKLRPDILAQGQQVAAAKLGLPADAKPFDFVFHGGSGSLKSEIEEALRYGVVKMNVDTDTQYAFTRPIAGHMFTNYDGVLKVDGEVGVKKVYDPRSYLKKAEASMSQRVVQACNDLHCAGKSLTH
Mtb hypoxia rep: PubChem AID 1159583 | 0.1% of 300,000 active | fluorescence inhibition, % (no concentration beside the values) | M. tuberculosis hypoxia-regulated fluorescent reporter, fluorescence; in the data active means fluorescence inhibition mostly above about 23%, no sharp cut-off; inactive means mostly below about 17%
Numbers without * were called inactive; nt = not tested or not shown; + = active, no number.

SMILES	GDH-TPI inh	Mtb UGM inh	Rv3671c protease	FadD28 binding	Mtb FBA inh	Mtb hypoxia rep
Cc1ccc(C2(C)NC(=O)N(CC(=O)N3c4ccccc4NC(=O)CC3C)C2=O)cc1 (configuration not stated)	9	-3	5	-1	5	13*
COc1ccc(Nc2nc(NCc3ccco3)nc(NN=Cc3ccccc3F)n2)cc1	nt	nt	nt	nt	nt	2
Cc1cccc(NC(=O)/C(=C\c2cccs2)NC(=O)c2ccccc2)c1	34*	0	-4	-2	-1	8
Cn1cccc1/C=N/NC(=O)C(O)c1ccccc1 (configuration not stated)	31*	1	1	2	-3	nt
CC(C)c1ccc(C=NNC(=O)C2CCCC2)cc1	nt	nt	nt	nt	nt	5
O=C1NC(=S)S/C1=C\c1ccc(SCc2ccco2)o1	15	2	18	45*	-5	nt
CCCCn1c(N)c(C(=O)OCC2CCCO2)c2nc3ccccc3nc21 (configuration not stated)	18	3	-158	-9	+	-8
COc1ccc(-c2cc(=O)c3c(OC)c(OC)c(OC)c(OC)c3o2)cc1OC	32*	-1	1	-2	7	8
O=C(NC1CCCCC1)N(Cc1cc2cc3c(cc2[nH]c1=O)OCCO3)C1CCCCC1	35*	-2	10	1	8	4
COc1ccc(C=NNC(=O)CCNc2n[nH]c(=O)[nH]c2=O)c(OC)c1	nt	nt	nt	nt	nt	8
COc1ccc(C=NNC(=O)NN=Cc2ccc(OC)c(OC)c2)cc1OC	48*	nt	nt	-2	2	14
Cc1ccc(N=Cc2ccc(N(C)C)cc2)cc1	39*	1	3	1	0	nt
CCOc1cc(/C=C2/SC(=O)N(CC(=O)N3CCc4ccccc4C3)C2=O)ccc1OCC(=O)O	34*	-1	1	-5	-2	nt
CCOc1ccc(NC(=O)CN2CCN(CC(=O)Nc3ccc4c(c3)OCCO4)CC2)cc1	9	-2	8	0	4	nt
CC(c1ccco1)N(C(=O)c1ccccc1NS(=O)(=O)c1ccc(Cl)c([N+](=O)[O-])c1)c1ccccn1 (configuration not stated)	32*	-2	-14	1	3	-2
Cc1ccc(OCC(=O)NN=Cc2cn(C)c3ccccc23)cc1	nt	nt	nt	nt	nt	-5
COc1ccc(-c2ccc3oc(-c4ccc(OC)cc4)c(C#CCCO)c3c2)cc1	29	0	-2	-5	9	10
CN1C(=O)NC(c2ccc(O)cc2)C(C(=O)c2cccs2)C1(O)C(F)(F)F (configuration not stated)	43*	1	4	-1	-4	11
C/C(C=Nn1c(-c2ccco2)n[nH]c1=S)=C\c1ccco1	nt	nt	nt	nt	nt	6
Cc1noc(C)c1NC(=O)N(C)CC1Oc2ccc(NS(=O)(=O)c3cn(C)cn3)cc2C(=O)N(C(C)CO)CC1C (configuration not stated)	nt	nt	nt	nt	nt	12
Cc1ccc(S(=O)(=O)Nc2ccc(Br)cc2C=Nn2cnnc2)cc1	nt	nt	nt	nt	nt	-7
COc1cccc(C(=O)COc2ccc3c(C)c(Cc4ccccc4)c(=O)oc3c2)c1	6	-1	-26	-1	7	-1
COc1ccc(NC(=O)C(=O)NN=C(C)CC(=O)Nc2ccccn2)c(OC)c1	nt	nt	nt	nt	nt	0
Cc1ccc(OCc2nc(C#N)c(NCc3ccco3)o2)cc1	5	4	-4	2	1	nt
O=C(/C=C/c1cccc([N+](=O)[O-])c1)N1CCOCC1	4	1	0	0	-3	1
SMILES	GDH-TPI inh	Mtb UGM inh	Rv3671c protease	FadD28 binding	Mtb FBA inh	Mtb hypoxia rep
Cc1nc2nc(-c3ccc(Cl)cc3)cn2nc1C	-5	-1	13	-2	142*	nt
O=c1c2c3nc4ccccc4nc3n(CC3CCCO3)c2ncn1CCc1ccccc1 (configuration not stated)	7	1	-2	-4	25	nt
Cc1cccn2c(=O)c3cc(C(=O)NC4CCS(=O)(=O)C4)sc3nc12 (configuration not stated)	27	2	0	-3	192*	-7
COc1ccc(OC)c(C(C(=O)NC2CCCCC2)N(C(=O)c2snc(C(N)=O)c2N)c2ccccc2OC)c1 (configuration not stated)	26	3	-11	-2	115*	nt
CC(NC(=O)C1CCCN(S(=O)(=O)c2cccc3nonc23)C1)c1ccccc1 (configuration not stated)	18	2	4	-1	1	5
O=C1[C@@H]2[C@@H](CN3CN(c4ccccc4)N=C(c4ccccc4)[C@@]23c2ccccc2)C(=O)N1c1ccccc1	17	nt	nt	-3	34*	nt
COC(=O)C1=C(c2ccc(OC)c(OC)c2)CC2CCC1N2C(=O)NC(C)C (configuration not stated)	nt	nt	nt	nt	nt	4
O=C(O)c1cccc(NN=CC2=C(Cl)c3cc(Cl)ccc3SC2)c1	nt	nt	nt	nt	nt	7
N[C@@H](Cc1cc(I)c(O)c(I)c1)C(=O)O	23	1	-6	10*	1	nt
O=C(c1nc2nc(-c3ccccc3)cc(C(F)(F)F)n2n1)N1CCCCC1	-6	5	3	1	8	2
CC(=NNc1nccnc1Cl)c1ccc(Cl)c(Cl)c1	nt	nt	nt	nt	nt	4
Cc1cccc(C=Nn2c(-c3ccncc3)n[nH]c2=S)c1	nt	nt	nt	nt	nt	-2
CCc1ccccc1NC(=O)c1cccc(NC(=O)/C=C/c2ccco2)c1	44*	1	-18	-12	0	nt
Cc1ccc(O)c(-c2cc(-c3ccccc3F)[nH]n2)c1	-12	0	0	-12	0	14
CCc1cc(=O)oc2c3c(cc(OCC(=O)N[C@H](C(=O)O)[C@H](C)CC)c12)OC(C)(C)CC3	17	-1	-2	0	+	2
COc1ccc(/C=C2\SC(=O)N(CC(=O)Nc3cccc(C)c3)C2=O)cc1O	47*	-2	-54	26*	-2	1
CCCc1cc(=O)oc2cc(OCC(=O)N3CCN(Cc4ccc5c(c4)OCO5)CC3)ccc12	7	1	-9	-2	15	-5
Cc1cc(C)n2nc(N)c(N=Nc3ccccc3)c2n1	19	0	-31	-4	-10	84*
O=C(O)CCN1C(=O)c2ccc(NC(=O)CSCc3ccccc3)cc2C1=O	6	5	-12	1	6	-1
Cc1cc(C)cc(COc2ccc3c(C)c(CC(=O)O)c(=O)oc3c2C)c1	14	-1	2	-4	9	-2
O=C(NCCN1C(=O)S/C(=C\c2ccc(Cl)cc2)C1=O)c1ccc(F)c(S(=O)(=O)N2CCOCC2)c1	4	1	-10	-1	-1	-7
Fc1cccc(C=NNC(=S)Nc2ccccc2Cl)c1	nt	nt	nt	nt	nt	1
COc1ccccc1CNC(=O)CCN1C(=O)c2ccccc2C1=O	2	2	3	-3	117*	16
O=C(NCc1cccs1)c1cc2ccccc2o1	-6	3	4	-2	-3	nt
CC(=NNC(=O)CN1CCN(Cc2ccccc2Cl)CC1)c1cccnc1	nt	nt	nt	nt	nt	0
CCN(CC)c1ccc(C=NN2CCN(Cc3ccccc3Cl)CC2)c(O)c1	nt	nt	nt	nt	nt	8
